Assays:
Assay in all cases: DAPPL (digital affinity profiling via proximity ligation, sequencing); 10 mM Tris-HCl pH 7.5, 50 mM NaCl, 1 mM DTT, 4% glycerol, room temperature, 30 min; GST-TFs on glutathione beads, 16-mer random dsDNA library, 0.1% formaldehyde crosslink after washing; high values mean tight binding
Conditions in all cases: protein: recombinant; tags: N-terminal GST; dsDNA, one strand shown
FLI1 = molecular target: T1, FLI1 (Homo sapiens, UniProt Q01543 1-452)
T1 sequence: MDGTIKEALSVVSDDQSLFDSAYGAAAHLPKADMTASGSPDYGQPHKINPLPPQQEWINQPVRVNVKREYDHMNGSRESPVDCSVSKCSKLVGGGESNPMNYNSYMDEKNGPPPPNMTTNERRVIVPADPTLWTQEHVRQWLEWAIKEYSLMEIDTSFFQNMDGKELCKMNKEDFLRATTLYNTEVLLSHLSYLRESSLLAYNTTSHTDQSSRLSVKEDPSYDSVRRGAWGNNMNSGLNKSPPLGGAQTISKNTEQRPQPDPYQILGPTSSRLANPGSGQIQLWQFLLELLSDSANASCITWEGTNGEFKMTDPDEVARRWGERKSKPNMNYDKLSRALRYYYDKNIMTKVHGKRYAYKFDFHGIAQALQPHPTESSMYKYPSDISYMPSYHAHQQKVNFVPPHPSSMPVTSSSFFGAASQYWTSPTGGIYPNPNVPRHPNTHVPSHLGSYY
Outline: (§1)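 Pools were built from human transcription factors expressed in yeast as GST fusions, captured on glutathione beads and DNA-barcoded, along with a tag-only sample. Incubation with 200 nmole of a 16-mer random double-stranded DNA library lasted 30 min at room temperature in Tris/NaCl/DTT/glycerol buffer, and was followed by washing, 0.1% formaldehyde crosslinking, proximity ligation, PCR amplification and Illumina NextSeq500 sequencing. Binding signal is the quotient of each hexamer's read frequency for a factor and its frequency for the tag-only sample.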

ELK1 = molecular target: T2, ELK1 (Homo sapiens, UniProt P19419 1-428)
T2 sequence: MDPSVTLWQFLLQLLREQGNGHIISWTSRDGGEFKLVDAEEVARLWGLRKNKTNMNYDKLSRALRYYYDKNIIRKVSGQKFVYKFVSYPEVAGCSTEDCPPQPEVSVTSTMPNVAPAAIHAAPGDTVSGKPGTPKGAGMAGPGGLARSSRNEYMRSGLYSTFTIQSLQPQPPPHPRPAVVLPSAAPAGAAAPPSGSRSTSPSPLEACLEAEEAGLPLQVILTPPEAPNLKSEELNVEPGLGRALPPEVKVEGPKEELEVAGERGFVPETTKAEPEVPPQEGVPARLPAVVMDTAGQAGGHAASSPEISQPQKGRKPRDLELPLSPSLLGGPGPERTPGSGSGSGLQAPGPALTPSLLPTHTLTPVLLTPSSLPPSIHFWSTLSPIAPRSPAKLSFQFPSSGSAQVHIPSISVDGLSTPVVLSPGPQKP
Outline: as §1

GABPA = molecular target: T3, GABPA (Homo sapiens, UniProt Q06546 1-454)
T3 sequence: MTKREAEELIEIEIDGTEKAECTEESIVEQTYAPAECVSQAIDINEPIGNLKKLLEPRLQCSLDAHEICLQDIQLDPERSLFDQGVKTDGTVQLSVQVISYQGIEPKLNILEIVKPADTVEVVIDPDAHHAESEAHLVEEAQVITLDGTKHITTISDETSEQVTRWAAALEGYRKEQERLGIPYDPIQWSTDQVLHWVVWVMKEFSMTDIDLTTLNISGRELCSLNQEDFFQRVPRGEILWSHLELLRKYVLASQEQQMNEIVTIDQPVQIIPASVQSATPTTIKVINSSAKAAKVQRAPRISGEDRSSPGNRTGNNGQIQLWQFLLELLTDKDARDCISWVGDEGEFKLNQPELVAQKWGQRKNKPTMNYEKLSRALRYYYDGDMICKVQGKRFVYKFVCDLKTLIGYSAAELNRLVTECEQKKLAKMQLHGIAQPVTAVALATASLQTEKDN
Outline: as §1

ERG = molecular target: T4, ERG (Homo sapiens, UniProt P11308 1-479)
T4 sequence: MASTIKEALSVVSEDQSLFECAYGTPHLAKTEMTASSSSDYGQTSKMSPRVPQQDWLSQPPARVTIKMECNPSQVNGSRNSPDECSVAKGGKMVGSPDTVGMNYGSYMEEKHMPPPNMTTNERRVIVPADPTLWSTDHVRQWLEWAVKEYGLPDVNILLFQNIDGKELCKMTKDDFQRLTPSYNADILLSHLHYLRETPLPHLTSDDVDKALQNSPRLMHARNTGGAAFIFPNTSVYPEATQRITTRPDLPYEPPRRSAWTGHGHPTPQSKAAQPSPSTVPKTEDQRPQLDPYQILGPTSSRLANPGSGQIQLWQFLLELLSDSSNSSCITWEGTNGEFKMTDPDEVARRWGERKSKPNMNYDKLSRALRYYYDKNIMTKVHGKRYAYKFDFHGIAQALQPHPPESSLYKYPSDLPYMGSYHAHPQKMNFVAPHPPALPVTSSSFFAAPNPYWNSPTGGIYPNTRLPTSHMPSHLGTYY
Outline: as §1

ELF1 = ELF1 (Homo sapiens, UniProt P32519 1-619)
Outline: as §1

EHF = molecular target: T5, EHF (Homo sapiens, UniProt Q9NZC4 1-300)
T5 sequence: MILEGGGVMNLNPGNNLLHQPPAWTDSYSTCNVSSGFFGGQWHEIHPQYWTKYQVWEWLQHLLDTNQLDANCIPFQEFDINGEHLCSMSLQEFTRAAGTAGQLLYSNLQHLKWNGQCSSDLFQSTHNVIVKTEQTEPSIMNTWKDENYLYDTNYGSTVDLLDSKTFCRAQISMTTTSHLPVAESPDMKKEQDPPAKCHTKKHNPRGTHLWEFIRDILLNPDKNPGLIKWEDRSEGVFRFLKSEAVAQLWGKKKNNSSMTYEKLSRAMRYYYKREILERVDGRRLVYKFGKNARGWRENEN
Outline: as §1

SPI1 = SPI1 (Homo sapiens, UniProt P17947 1-270)
Outline: as §1

SPIB = SPIB (Homo sapiens, UniProt Q01892 1-262)
Outline: as §1

ELK3 = molecular target: T6, ELK3 (Homo sapiens, UniProt P41970 1-407)
T6 sequence: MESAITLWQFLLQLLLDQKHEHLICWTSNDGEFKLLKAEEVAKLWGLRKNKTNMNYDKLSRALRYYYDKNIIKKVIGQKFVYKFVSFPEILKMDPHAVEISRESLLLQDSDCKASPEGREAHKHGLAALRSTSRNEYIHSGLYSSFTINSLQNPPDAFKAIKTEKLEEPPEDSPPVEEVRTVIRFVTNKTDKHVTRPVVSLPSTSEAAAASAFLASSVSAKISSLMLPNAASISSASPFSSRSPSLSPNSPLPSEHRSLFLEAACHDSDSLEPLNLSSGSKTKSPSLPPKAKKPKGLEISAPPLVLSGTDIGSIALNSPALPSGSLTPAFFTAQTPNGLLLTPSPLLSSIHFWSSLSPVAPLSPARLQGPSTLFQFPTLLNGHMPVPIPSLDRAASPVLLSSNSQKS
Outline: as §1

FEV = molecular target: T7, FEV (Homo sapiens, UniProt Q99581 1-238)
T7 sequence: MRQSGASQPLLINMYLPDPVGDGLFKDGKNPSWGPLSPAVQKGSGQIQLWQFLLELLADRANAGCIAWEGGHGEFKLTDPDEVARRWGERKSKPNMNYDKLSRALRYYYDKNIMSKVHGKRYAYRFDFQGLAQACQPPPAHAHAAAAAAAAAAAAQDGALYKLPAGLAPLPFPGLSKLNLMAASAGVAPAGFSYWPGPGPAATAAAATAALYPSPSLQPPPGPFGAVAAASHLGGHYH
Outline: as §1

ETV5 = ETV5 (Homo sapiens, UniProt P41161 1-510)
Outline: as §1

SPIC = molecular target: T8, SPIC (Homo sapiens, UniProt Q8N5J4 1-248)
T8 sequence: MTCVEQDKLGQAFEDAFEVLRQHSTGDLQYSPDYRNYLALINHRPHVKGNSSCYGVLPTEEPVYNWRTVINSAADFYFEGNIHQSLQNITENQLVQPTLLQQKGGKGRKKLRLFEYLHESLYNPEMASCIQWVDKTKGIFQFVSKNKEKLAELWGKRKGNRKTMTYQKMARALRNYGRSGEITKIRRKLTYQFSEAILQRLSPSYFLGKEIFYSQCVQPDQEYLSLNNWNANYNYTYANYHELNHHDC
Outline: as §1

ELF4 = ELF4 (Homo sapiens, UniProt Q99607 1-663)
Outline: as §1

ELK4 = molecular target: T9, ELK4 (Homo sapiens, UniProt P28324-2 1-405)
T9 sequence: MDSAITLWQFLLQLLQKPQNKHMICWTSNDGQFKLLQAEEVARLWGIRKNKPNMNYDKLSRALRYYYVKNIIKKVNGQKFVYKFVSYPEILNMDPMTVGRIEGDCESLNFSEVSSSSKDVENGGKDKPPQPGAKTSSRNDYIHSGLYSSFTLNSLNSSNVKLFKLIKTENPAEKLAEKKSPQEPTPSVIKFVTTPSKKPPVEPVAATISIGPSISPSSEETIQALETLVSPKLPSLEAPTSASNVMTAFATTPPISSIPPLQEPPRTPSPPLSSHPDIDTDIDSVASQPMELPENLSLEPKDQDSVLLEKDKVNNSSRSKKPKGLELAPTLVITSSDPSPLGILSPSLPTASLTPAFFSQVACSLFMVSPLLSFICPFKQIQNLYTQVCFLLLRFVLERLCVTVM
Outline: as §1

ETV2 = molecular target: T10, ETV2 (Homo sapiens, UniProt O00321 1-342)
T10 sequence: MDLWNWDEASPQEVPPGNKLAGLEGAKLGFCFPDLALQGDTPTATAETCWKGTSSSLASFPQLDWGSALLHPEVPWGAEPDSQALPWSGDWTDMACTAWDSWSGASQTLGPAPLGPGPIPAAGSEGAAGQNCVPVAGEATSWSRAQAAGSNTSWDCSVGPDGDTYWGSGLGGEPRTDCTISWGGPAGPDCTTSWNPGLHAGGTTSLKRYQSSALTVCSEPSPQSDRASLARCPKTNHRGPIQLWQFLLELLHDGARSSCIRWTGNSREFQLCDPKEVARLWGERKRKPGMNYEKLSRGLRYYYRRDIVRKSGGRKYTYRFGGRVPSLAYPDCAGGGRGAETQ
Outline: as §1

ELF3 = molecular target: T11, ELF3 (Homo sapiens, UniProt P78545 1-371)
T11 sequence: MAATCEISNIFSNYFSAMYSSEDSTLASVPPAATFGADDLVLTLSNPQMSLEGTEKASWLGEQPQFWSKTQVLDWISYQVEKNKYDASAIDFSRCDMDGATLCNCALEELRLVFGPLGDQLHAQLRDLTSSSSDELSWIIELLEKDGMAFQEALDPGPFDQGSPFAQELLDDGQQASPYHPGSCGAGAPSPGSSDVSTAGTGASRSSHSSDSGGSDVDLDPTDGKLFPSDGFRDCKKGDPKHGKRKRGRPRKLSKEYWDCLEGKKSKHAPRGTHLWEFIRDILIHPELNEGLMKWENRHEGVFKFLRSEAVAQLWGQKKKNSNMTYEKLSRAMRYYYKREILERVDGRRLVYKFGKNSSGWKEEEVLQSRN
Outline: as §1

ETV1 = ETV1 (Homo sapiens, UniProt P50549 1-477)
Outline: as §1

Sequence of ETV1 (P50549 whole entry): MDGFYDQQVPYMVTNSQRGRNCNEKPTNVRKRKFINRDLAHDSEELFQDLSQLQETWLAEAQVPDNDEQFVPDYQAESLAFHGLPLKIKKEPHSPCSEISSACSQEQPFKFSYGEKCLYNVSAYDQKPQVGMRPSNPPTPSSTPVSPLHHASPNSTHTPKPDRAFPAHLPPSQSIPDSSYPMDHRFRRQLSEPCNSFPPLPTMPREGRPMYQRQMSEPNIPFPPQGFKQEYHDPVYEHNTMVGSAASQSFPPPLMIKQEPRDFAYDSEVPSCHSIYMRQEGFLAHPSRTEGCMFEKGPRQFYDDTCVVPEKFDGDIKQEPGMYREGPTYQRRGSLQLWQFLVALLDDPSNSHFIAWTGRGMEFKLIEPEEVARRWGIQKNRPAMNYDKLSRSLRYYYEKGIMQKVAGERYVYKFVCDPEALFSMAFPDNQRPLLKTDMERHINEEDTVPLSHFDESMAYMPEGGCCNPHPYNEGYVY
Sequence of SPIB (Q01892 whole entry): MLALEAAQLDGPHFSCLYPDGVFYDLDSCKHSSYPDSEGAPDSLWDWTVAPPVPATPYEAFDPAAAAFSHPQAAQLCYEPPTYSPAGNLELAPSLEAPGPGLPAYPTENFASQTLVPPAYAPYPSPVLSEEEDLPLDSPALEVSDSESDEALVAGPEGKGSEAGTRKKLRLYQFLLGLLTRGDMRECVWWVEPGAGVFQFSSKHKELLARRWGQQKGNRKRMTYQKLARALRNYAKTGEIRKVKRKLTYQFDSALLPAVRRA
Sequence of ETV5 (P41161 whole entry): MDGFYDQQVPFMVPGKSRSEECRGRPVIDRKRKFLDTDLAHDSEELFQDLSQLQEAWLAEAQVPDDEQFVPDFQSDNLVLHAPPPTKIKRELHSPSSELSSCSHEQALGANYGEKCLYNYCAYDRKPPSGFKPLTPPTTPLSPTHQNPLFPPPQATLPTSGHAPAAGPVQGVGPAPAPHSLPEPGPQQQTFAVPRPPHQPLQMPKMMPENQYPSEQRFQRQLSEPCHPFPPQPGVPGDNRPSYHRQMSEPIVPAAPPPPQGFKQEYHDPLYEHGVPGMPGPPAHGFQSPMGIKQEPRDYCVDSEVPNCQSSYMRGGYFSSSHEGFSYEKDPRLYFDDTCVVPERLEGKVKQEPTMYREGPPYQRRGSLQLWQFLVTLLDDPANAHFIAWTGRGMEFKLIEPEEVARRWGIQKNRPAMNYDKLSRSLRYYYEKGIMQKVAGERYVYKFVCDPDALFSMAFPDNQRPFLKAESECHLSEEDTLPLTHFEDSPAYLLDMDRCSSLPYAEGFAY
Sequence of ELF1 (P32519 whole entry): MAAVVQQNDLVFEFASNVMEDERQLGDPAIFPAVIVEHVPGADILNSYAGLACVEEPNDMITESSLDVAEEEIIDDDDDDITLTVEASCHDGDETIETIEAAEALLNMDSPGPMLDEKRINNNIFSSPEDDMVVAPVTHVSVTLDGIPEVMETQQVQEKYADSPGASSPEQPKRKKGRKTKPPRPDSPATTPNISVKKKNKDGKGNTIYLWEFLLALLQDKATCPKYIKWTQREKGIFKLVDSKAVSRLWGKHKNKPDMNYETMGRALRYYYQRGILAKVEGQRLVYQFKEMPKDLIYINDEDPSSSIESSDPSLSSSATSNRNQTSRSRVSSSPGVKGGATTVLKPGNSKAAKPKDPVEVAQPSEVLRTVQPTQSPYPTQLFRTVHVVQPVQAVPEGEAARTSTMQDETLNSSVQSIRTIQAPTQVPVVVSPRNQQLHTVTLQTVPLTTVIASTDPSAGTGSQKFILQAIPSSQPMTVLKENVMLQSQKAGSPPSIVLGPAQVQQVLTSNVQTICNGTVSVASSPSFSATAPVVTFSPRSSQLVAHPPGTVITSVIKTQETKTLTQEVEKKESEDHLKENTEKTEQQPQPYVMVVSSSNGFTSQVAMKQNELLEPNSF
Sequence of ELF4 (Q99607 whole entry): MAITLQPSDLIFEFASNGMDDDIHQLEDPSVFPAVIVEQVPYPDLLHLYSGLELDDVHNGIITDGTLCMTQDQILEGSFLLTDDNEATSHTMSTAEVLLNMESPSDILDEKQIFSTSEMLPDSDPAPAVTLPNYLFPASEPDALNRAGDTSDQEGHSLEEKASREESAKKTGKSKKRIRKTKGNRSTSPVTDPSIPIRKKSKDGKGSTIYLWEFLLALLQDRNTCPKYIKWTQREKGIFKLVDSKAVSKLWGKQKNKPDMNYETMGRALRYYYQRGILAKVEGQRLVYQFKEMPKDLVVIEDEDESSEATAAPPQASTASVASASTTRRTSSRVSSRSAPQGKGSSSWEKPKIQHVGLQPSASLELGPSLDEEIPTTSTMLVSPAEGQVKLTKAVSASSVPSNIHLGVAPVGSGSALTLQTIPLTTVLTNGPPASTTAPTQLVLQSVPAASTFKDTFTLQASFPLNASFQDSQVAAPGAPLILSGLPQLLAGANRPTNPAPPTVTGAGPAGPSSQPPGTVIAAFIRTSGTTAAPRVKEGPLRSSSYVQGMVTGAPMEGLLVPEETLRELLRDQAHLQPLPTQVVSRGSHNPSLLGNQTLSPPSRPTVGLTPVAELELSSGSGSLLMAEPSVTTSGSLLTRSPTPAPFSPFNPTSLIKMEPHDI

Sequence	binding signal (FLI1)	binding signal (ELK1)	binding signal (GABPA)	binding signal (ERG)	binding signal (ELF1)	binding signal (EHF)	binding signal (SPI1)	binding signal (SPIB)	binding signal (ELK3)	binding signal (FEV)	binding signal (ETV5)	binding signal (SPIC)	binding signal (ELF4)	binding signal (ELK4)	binding signal (ETV2)	binding signal (ELF3)	binding signal (ETV1)
CACACT	1.18 fold enrichment (6-mer frequency, TF over GST control)	1.11 fold enrichment (6-mer frequency, TF over GST control)	1.17 fold enrichment (6-mer frequency, TF over GST control)	1.18 fold enrichment (6-mer frequency, TF over GST control)	1.21 fold enrichment (6-mer frequency, TF over GST control)	1.2 fold enrichment (6-mer frequency, TF over GST control)	1.16 fold enrichment (6-mer frequency, TF over GST control)	1.14 fold enrichment (6-mer frequency, TF over GST control)	1.24 fold enrichment (6-mer frequency, TF over GST control)	1.21 fold enrichment (6-mer frequency, TF over GST control)	1.23 fold enrichment (6-mer frequency, TF over GST control)	1.13 fold enrichment (6-mer frequency, TF over GST control)	1.23 fold enrichment (6-mer frequency, TF over GST control)	1.13 fold enrichment (6-mer frequency, TF over GST control)	1.14 fold enrichment (6-mer frequency, TF over GST control)	1.21 fold enrichment (6-mer frequency, TF over GST control)	1.14 fold enrichment (6-mer frequency, TF over GST control)
ACCCCC	1.17 fold enrichment (6-mer frequency, TF over GST control)	1.16 fold enrichment (6-mer frequency, TF over GST control)	1.21 fold enrichment (6-mer frequency, TF over GST control)	1.16 fold enrichment (6-mer frequency, TF over GST control)	1.09 fold enrichment (6-mer frequency, TF over GST control)	1.12 fold enrichment (6-mer frequency, TF over GST control)	1.14 fold enrichment (6-mer frequency, TF over GST control)	1.21 fold enrichment (6-mer frequency, TF over GST control)	1.18 fold enrichment (6-mer frequency, TF over GST control)	1.19 fold enrichment (6-mer frequency, TF over GST control)	1.18 fold enrichment (6-mer frequency, TF over GST control)	1.12 fold enrichment (6-mer frequency, TF over GST control)	1.2 fold enrichment (6-mer frequency, TF over GST control)	1.28 fold enrichment (6-mer frequency, TF over GST control)	1.05 fold enrichment (6-mer frequency, TF over GST control)	1.29 fold enrichment (6-mer frequency, TF over GST control)	1 fold enrichment (6-mer frequency, TF over GST control)
